# Source: PubChem BioAssay (NCATS)
# Records with an inconclusive call do not appear. Where a call stands in place of a potency, no number is given. Calls of active or inactive are those of the source. Unless noted, the call rests on the fitted dose curve; in most records, active means well fitted curve in the direction sought with a large enough effect; inconclusive means small, poorly fitted or top-dose-only effect, or another doubt; inactive means no such curve, though single readings can be large; an effect the other way counts as inactive or inconclusive.
# Columns and labels:
# [1] = molecular target: Endonuclease 4 (Escherichia coli (strain K12)) (UniProt P0A6C1); experiment: Counterscreen for APE1 Inhibitors: qHTS Validation Assay for Inhibitors of Endonuclease IV (AID 1708)
# Procedure, shortened: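 Enzyme (2 nM) + compound, 15 min RT; add 50 nM TAMRA/BHQ-2 THF-site dsDNA; kinetic read ex525/em598, 3 reads/60 s; activity = read 3 − read 1. Buffer Tris pH 7.5, 50 mM NaCl, 2 mM MgCl2, DTT, Tween-20.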
# [2] = qHTS for differential inhibitors of proliferation of Plasmodium falciparum line 7G8 (AID 1815);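 further: parasite growth measured after three days of incubation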; further: potency means the concentration at half of the fitted maximal effect
# [3] = qHTS for differential inhibitors of proliferation of Plasmodium falciparum line GB4 (AID 1816); conditions: Potency: Plasmodium falciparum GB4 proliferation inhibition;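 further: parasite growth measured after 72 h incubation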; further: potency means the concentration at half of the fitted maximal effect
# [4] = qHTS for differential inhibitors of proliferation of Plasmodium falciparum line 3D7 (AID 1876); further: potency means the concentration at half of the fitted maximal effect
# [5] = qHTS for differential inhibitors of proliferation of Plasmodium falciparum line D10 (AID 1877);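 further: parasites grown with compound for 72 h before DNA staining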; further: potency means the concentration at half of the fitted maximal effect
# [6] = qHTS for differential inhibitors of proliferation of Plasmodium falciparum line Dd2 (AID 1882); conditions: Potency: Plasmodium falciparum Dd2 proliferation inhibition; further: series mostly up to about 29 µM; nearly all actives have a fitted effect of over 65% in size
# Procedure, shortened: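 SYBR Green DNA fluorescence (ex 485, em 535 nm) after overnight lysis quantifies parasite growth; compound exposure lasted 72 h at 37 C on infected red cells at 2.5% hematocrit, 0.3% parasitemia (final). Artemisinin 0.29 uM and vehicle wells define normalization.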
# [7] = qHTS for differential inhibitors of proliferation of Plasmodium falciparum line W2 (AID 1883); conditions: Potency: Plasmodium falciparum W2 proliferation inhibition;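 further: parasites grown with compound for 72 h before lysis and staining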; further: potency means the concentration at half of the fitted maximal effect
# [8] = qHTS for differential inhibitors of proliferation of Plasmodium falciparum line HB3 (AID 1886); conditions: Potency: Plasmodium falciparum HB3 proliferation inhibition;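 further: parasites grown with compound for 72 h before SYBR Green readout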; further: potency means the concentration at half of the fitted maximal effect
# [9] = molecular target: ATP-dependent DNA helicase Q1 (Homo sapiens) (UniProt P46063); experiment: qHTS Validation Assay for Inhibitors of RecQ-Like Dna Helicase 1 (RECQ1) (AID 2353); further: potency means the concentration at half of the fitted maximal effect
# ATP-dependent DNA helicase Q1 (Homo sapiens), sequence (P46063 whole entry, looked up): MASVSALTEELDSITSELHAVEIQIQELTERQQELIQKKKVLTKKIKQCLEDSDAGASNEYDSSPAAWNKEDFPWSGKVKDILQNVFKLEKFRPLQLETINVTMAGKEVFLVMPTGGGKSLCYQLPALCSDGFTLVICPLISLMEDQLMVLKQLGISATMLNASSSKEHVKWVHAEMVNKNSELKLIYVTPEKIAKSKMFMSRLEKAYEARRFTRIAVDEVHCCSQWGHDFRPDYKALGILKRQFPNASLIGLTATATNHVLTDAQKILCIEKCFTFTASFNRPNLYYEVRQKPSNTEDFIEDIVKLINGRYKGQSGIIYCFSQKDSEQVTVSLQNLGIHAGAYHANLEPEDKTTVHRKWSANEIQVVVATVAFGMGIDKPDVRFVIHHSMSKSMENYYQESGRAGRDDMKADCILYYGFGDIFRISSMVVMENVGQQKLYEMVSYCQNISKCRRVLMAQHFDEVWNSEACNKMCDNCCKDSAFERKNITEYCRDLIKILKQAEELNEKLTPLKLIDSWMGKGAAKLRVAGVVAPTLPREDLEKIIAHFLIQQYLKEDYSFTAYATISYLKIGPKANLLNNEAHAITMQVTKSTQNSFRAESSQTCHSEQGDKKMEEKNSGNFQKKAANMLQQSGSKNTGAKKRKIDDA
# Procedure, shortened: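 RECQ1T1 50 nM; forked duplex (20 bp + 30-nt ss tails) 200 nM, ATP 2 mM final; pH 8.0, 2 mM MgCl2, 2.5 ug/ml poly(dI-dC); 15 min compound preincubation; discontinuous kinetic read over 2 h at RT.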
# [10] = Cytometric Cell-Based qHTS for Inhibitors of the mTORC1 Signaling Pathway in MEF (Tsc2-/-, p53-/-) Cells (AID 2660);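 further: percent of cells above a phospho-rpS6 to PI ratio cutoff in each well; series mostly up to about 38 µM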
# Procedure, shortened: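 Tsc2-/-, p53-/- MEFs (empty vector) exposed to compound 24 h at 37 C, fixed, stained with Alexa-488 anti-phospho-rpS6 Ser235/236 and propidium iodide. Acumen laser scanning; phospho-S6/PI ratio thresholded against 7.5 nM rapamycin, reported as % positive cells.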
# [11] = High Content Imaging Cell-Based qHTS for Inhibitors of the mTORC1 Signaling Pathway in MEF (Tsc2-/-, p53-/-) Cells (AID 2666);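 further: percent of cells scored positive for phospho-rpS6 Ser235/236 immunostaining by imaging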; further: potency means the concentration at half of the fitted maximal effect
# Procedure, shortened: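 Inhibition of rpS6 phosphorylation is measured by immunofluorescence imaging in empty-vector Tsc2-/-, p53-/- mouse embryonic fibroblasts after 24 hrs compound exposure at 37 degree Celsius. Results are reported as % positive cells per well.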
# [12] = Validation screen for small molecules that induce DNA re-replication in MCF 10A normal breast cells (AID 463097); further: nearly all actives have a fitted effect of over 60% in size
# Procedure, shortened: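 250 MCF 10A cells/well; compound pin-transferred; 48 hr, 37 C, 5% CO2; Hoechst 40 min; imaged 405/500-530 nm. Hits = more high-intensity nuclei.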
# [13] = molecular target: DNA polymerase III PolC-type (Bacillus subtilis (strain 168)) (UniProt P13267); experiment: qHTS Validation Assay for the Inhibitors of DNA Replication in Gram-Positive Bacteria (AID 485295);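 further: reconstituted holoenzyme with PolC plus beta clamp SSB and primase; PicoGreen fluorescence of double-stranded DNA made on primed circular M13 template; series mostly up to about 57 µM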
# DNA polymerase III PolC-type (Bacillus subtilis (strain 168)), sequence (P13267 whole entry, looked up): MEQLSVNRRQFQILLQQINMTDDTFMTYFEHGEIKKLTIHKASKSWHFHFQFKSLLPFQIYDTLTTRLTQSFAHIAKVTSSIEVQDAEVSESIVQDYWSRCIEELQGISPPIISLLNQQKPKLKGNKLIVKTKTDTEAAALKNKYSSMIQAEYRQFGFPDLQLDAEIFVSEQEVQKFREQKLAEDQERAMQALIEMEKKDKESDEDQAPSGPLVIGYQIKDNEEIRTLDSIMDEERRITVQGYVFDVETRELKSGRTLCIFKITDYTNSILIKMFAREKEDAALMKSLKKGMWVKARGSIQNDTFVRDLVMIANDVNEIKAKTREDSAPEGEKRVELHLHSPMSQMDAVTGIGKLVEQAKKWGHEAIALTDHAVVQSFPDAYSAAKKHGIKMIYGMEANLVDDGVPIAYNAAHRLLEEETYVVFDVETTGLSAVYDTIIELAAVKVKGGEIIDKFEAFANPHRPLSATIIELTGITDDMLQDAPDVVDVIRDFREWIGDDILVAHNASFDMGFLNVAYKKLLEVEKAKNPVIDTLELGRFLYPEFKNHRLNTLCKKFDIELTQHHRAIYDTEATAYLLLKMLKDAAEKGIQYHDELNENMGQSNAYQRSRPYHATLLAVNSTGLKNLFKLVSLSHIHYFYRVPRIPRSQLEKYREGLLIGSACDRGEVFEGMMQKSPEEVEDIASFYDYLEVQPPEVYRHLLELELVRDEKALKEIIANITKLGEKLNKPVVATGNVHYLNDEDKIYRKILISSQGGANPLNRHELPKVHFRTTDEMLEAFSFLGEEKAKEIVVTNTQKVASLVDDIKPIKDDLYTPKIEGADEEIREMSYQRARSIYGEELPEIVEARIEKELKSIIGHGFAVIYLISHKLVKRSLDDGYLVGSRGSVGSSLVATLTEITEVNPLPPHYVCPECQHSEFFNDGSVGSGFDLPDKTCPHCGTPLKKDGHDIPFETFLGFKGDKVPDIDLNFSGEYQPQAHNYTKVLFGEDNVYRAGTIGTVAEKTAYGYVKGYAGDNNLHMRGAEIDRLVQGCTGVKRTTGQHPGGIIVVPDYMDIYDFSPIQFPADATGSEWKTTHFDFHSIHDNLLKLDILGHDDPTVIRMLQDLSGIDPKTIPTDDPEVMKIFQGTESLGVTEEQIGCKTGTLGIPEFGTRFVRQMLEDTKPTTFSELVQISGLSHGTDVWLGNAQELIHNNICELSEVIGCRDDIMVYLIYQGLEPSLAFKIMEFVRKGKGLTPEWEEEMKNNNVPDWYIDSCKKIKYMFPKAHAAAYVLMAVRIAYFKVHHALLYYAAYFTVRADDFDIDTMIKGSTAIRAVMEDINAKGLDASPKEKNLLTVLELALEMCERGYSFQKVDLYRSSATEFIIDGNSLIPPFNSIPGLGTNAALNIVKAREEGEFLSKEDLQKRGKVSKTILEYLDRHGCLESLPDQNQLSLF
# Procedure, shortened: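 PicoGreen fluorescence (ex 480–485/em 535–540 nm) reports dsDNA synthesized on ssM13Gori template with dNTPs/NTPs. Enzyme: holoenzyme rebuilt from purified PolC, beta subunit, SSB and primase. Compound preincubated before substrate addition; RT throughout.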
# [14] = molecular target: Tumor susceptibility gene 101 protein (Homo sapiens) (UniProt Q99816); experiment: qHTS Validation Assay for Iinhibitors of HIV-1 Budding by Blocking the Interaction of PTAP/TSG101 (AID 485342; calls by dose curve)
# Tumor susceptibility gene 101 protein (Homo sapiens), sequence (Q99816 whole entry, looked up, the tested form may be a part): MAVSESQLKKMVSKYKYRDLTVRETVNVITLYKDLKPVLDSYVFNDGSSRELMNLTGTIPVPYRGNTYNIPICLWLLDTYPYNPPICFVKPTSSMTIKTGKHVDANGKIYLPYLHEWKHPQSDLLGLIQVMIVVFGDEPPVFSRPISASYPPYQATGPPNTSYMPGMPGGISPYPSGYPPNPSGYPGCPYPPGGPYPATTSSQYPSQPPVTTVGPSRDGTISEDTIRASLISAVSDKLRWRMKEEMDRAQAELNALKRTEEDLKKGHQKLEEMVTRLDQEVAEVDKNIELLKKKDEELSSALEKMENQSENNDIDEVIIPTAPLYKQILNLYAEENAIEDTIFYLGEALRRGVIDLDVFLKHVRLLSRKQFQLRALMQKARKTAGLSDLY
# Procedure, shortened: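 FP read-out: FITC-PTAP peptide, 50 nM final, binding Tsg101 binding domain, 10 uM final; 20 min r.t.; 10 mM HEPES pH 7.5, 0.15 M NaCl, 0.01% Tween 20, 3 mM EDTA, 0.1 mM TCEP.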
# [15] = qHTS Validation Assay to Find Inhibitors of Chronic Active B-Cell Receptor Signaling (AID 485345; active means well fitted curve in the direction sought with a large enough effect in the main read-out, with a control signal flat, not every such curve was filed as active)
# Procedure, shortened: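 TMD8 ABC-DLBCL cells with dox-inducible green luciferase–IκBα fusion and red native luciferase; compounds 46 uM–3 nM, 4 h at 37C with doxycycline in 0.5% FBS IMDM. Green/red ratio normalized to basal and 10 uM MG-132.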
# [16] = molecular target: RecQ-like DNA helicase BLM (Homo sapiens) (UniProt P54132); experiment: qHTS Validation Assay for Inhibitors of Bloom's syndrome helicase (BLM) (AID 2364)
# RecQ-like DNA helicase BLM (Homo sapiens), sequence (P54132 whole entry, looked up): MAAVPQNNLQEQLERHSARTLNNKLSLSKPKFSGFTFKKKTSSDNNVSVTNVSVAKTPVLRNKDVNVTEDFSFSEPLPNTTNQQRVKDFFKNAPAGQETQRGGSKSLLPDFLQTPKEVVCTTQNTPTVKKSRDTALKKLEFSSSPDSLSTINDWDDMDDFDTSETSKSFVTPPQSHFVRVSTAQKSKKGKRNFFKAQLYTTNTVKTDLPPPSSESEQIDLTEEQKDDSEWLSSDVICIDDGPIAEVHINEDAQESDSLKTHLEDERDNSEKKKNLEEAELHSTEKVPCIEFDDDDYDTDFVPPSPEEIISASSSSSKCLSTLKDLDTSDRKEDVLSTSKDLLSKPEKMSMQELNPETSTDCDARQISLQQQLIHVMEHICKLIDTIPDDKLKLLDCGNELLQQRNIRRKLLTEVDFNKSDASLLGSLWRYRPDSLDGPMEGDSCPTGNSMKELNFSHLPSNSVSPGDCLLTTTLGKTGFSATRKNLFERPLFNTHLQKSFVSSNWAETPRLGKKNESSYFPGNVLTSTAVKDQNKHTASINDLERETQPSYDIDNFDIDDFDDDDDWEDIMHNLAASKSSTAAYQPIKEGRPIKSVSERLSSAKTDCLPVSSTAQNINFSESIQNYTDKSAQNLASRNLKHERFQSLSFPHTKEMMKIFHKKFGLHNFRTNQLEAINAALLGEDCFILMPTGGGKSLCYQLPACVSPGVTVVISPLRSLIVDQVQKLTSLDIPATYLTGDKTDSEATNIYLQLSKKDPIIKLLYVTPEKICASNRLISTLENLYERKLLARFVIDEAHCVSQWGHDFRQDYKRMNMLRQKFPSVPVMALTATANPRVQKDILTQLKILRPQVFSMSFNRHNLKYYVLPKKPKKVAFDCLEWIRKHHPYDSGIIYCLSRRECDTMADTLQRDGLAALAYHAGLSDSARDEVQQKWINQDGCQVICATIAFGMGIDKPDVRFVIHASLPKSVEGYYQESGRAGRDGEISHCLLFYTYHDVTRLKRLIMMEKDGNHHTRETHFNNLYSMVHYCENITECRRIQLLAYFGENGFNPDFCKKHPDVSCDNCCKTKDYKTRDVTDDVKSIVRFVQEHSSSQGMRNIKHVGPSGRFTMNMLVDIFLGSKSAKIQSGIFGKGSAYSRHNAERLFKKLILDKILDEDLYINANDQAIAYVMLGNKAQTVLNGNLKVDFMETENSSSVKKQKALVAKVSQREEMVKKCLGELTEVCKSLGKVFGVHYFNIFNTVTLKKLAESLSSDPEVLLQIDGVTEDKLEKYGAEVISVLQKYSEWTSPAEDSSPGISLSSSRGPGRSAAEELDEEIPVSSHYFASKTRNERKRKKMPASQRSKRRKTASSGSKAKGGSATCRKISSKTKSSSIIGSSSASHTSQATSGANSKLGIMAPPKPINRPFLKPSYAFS
# Procedure, shortened: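 BLM 50 nM in 25 mM Tris-HCl pH 8.0, 5 mM NaCl, 2 mM MgCl2, 1 mM DTT, 0.01% Tween-20, 2.5 ug/ml poly(dI-dC); 15 min cpd preinc, RT. Start: 200 nM forked DNA + 2 mM ATP (final). TAMRA read, 2 reads 2 h apart.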
# [17] = High Content Imaging Cell-Based qHTS for Inhibitors of the mTORC1 Signaling Pathway in MEF Cells (AID 2667);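 further: Tsc2-/- p53-/- MEFs stably re-expressing wild-type Tsc2 exposed 24 h; series mostly up to about 38 µM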
# Procedure, shortened: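 Fixed-cell imaging of phospho-S6 (Ser235/236, Alexa-488) after 24 hrs of compound treatment at 37 degree Celsius. Signal was normalized to Hoechst, and thresholds from the highest and lowest wells split cells into % active versus % non-active.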
# [18] = qHTS Assay for Modulators of Human Peripheral Myelin Protein 22 (PMP22) Expression/Activity (AID 1967; active means well fitted curve in the direction sought with a large enough effect in the signal ratio; the % refers to the signal ratio)
# Procedure, shortened: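 Mouse MSC80 Schwann line, Pmp22 promoter–CBG68 reporter, EF-alpha–CBR internal control. 24h compound exposure, 37 °C/5% CO2, DMEM + 10% FBS. Readout: corrected green/red luminescence ratio, normalized to untreated cells; concentration-response curves fitted and classified.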
# [19] = qHTS Assay for Identification of Small Molecule Inducers of Hypoxia Response (AID 2120; active means well fitted curve in the direction sought with a large enough effect in the signal ratio, with a control signal flat, not every such curve was filed as active; the % refers to the signal ratio)
# Procedure, shortened: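 Cell-based qHTS for reporter induction: hypoxia response element controlled beta-lactamase in ME-180 cells. Compounds incubated 17 h at 37 degrees C; activity from blue/green (460/530 nm) ratio, inducers ranked by AC50.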
SMILES,outcome [1],Potency [2],Potency [3],Potency [4],Potency [5],Potency [6],Potency [7],Potency [8],Potency [9],Potency [10],Potency [11],Potency [12],Potency [13],outcome [14],Potency [15],Potency [16],Potency [17],outcome [18],outcome [19]
O=C(O)c1cccnc1Nc1cccc(C(F)(F)F)c1,inactive,inactive,inactive,inactive,inactive,inactive,inactive,inactive,inactive,inactive,inactive,–,inactive,inactive,–,inactive,inactive,–,–
COc1ccc2cc([C@H](C)C(=O)O)ccc2c1,inactive,inactive,inactive,inactive,inactive,inactive,inactive,inactive,inactive,inactive,–,inactive,inactive,inactive,inactive,inactive,inactive,–,–
C[C@@H](N)C1CCC(C(=O)Nc2ccncc2)CC1 (stereo partly specified),inactive,inactive,inactive,inactive,inactive,inactive,–,inactive,inactive,inactive,inactive,inactive,inactive,inactive,inactive,inactive,inactive,inactive,–
CCN(CC)C(=S)SSC(=S)N(CC)CC,inactive,–,5.01 µM (active),2.82 µM (active),–,–,–,–,inactive,–,1.85 µM (active),–,inactive,inactive,–,inactive,inactive,–,–
NCCCCNCCCN,inactive,inactive,inactive,inactive,inactive,inactive,inactive,inactive,inactive,–,–,inactive,inactive,inactive,inactive,inactive,inactive,–,–
C[C@H](Cc1ccc(O)c(O)c1)[C@@H](C)Cc1ccc(O)c(O)c1,inactive,3.98 µM (active),5.01 µM (active),12.6 µM (active),12.6 µM (active),–,10 µM (active),14.1 µM (active),11.2 µM (active),inactive,inactive,–,–,inactive,–,–,inactive,–,–
Cc1cccc(C#Cc2ccccc2)n1,inactive,–,–,–,inactive,inactive,12.6 µM (active),–,inactive,inactive,inactive,inactive,inactive,inactive,inactive,–,inactive,–,–
Cc1c(OCC(F)(F)F)ccnc1CS(=O)c1nc2ccccc2[nH]1 (stereo unspecified),inactive,–,–,–,–,inactive,–,–,inactive,inactive,inactive,inactive,inactive,inactive,inactive,inactive,inactive,–,–
O=C1c2c(O)cc(O)cc2OC(c2ccc(O)c(O)c2)C1O (stereo unspecified),inactive,–,15.8 µM (active),14.1 µM (active),–,inactive,12.6 µM (active),15.8 µM (active),inactive,inactive,inactive,–,inactive,inactive,inactive,–,inactive,–,–
Nc1nc(OCc2ccccc2)c2[nH]cnc2n1,inactive,inactive,inactive,inactive,inactive,inactive,–,inactive,inactive,inactive,inactive,inactive,inactive,inactive,–,–,inactive,–,–
NNc1nncc2ccccc12,inactive,–,inactive,inactive,–,inactive,–,inactive,inactive,inactive,inactive,inactive,inactive,inactive,inactive,–,inactive,–,–
O=C1NC(=O)C(c2ccccc2[N+](=O)[O-])=C1Nc1ccc(O)c(Cl)c1,inactive,–,–,–,inactive,inactive,17.8 µM (active),–,inactive,inactive,inactive,–,inactive,inactive,inactive,–,inactive,–,–
O=C(CCc1ccc(O)cc1)c1c(O)cc(O)cc1O,inactive,–,11.2 µM (active),–,inactive,–,14.1 µM (active),–,inactive,inactive,inactive,inactive,inactive,inactive,inactive,inactive,inactive,–,–
O=c1ccc2ccc(O)c(O)c2o1,inactive,10 µM (active),15.8 µM (active),–,–,–,15.8 µM (active),12.6 µM (active),inactive,inactive,inactive,inactive,inactive,inactive,inactive,inactive,inactive,–,–
Cc1cc(O)c2c(c1)C(=O)c1cc(O)cc(O)c1C2=O,inactive,–,–,–,inactive,inactive,–,–,inactive,inactive,inactive,–,–,inactive,–,–,inactive,–,inactive
CC1(C)NC(=O)N(c2ccc([N+](=O)[O-])c(C(F)(F)F)c2)C1=O,inactive,inactive,inactive,inactive,inactive,inactive,–,inactive,inactive,inactive,inactive,inactive,inactive,inactive,inactive,inactive,inactive,inactive,–
